Screens (PubChem BioAssay)
A selection: hits, their analogues and other compounds. The true share with any hit is near 1.3%.
MEP2 TOR yeast = modulators of MEP2-GFP levels in yeast, primary screen, S. cerevisiae, multiplex flow cytometry, MLPCN library. S. cerevisiae MEP2-GFP strain, 3 h; 100% = DMSO control level. GFP response vs DMSO, % at 10 µM. 330,000 compounds, 0.51% hits. AID 2016, 2009;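 active means GFP response versus DMSO above a set limit, roughly screen mean plus 3 SD, cut at about 180% in these data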;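 further: median GFP fluorescence of the barcode-gated MEP2-GFP cells per well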
CIT2 TOR yeast = modulators of CIT2-GFP expression in yeast, primary screen, S. cerevisiae, GFP fusion, multiplex flow cytometry, MLPCN library. 320,000 compounds, 0.065% hits. GFP response vs DMSO, % at 10 µM. AID 2029, 2009. S. cerevisiae CIT2-GFP strain, 3 h; 100 means same as DMSO wells;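 active means GFP response relative to DMSO above a set limit, near the screen mean plus 3 SD, cut at about 150% in these data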;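 further: ratio of well median GFP fluorescence to mean of DMSO wells on the plate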
AGP1 TOR yeast = modulators of AGP1-GFP expression in yeast TOR pathway, primary screen, cell-based, multiplex flow cytometry, S. cerevisiae, MLPCN library; 3 h; GFP as percent of DMSO wells; GFP response vs DMSO, % at 10 µM; AID 2066, 2009; 320,000 compounds, 0.02% hits;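 active means GFP response relative to DMSO above a set limit, near screen average plus 3 SD, cut at about 150% in these data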;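 further: median GFP channel fluorescence of the gated AGP1 strain per well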
LAP4-GFP MLPCN = modulators of LAP4-GFP expression in yeast, primary screen, S. cerevisiae, multiplex flow cytometry, MLPCN library; 3 h; median GFP as percent of DMSO wells; GFP response vs DMSO, % at 10 µM; 320,000 compounds, 0.34% hits; AID 2023, 2009;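 active means GFP response vs DMSO above a set limit, about the screen mean plus 3 SD, cut at about 150% in these data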
Efflux pump inh = inhibitors of Candida efflux pumps in yeast, primary screen, S. cerevisiae, Nile Red, multiplex | S. cerevisiae Candida pump triplex | inhibition, % at 10 µM | 330,000 compounds, 0.44% hits | AID 485275, 2010;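 active means plate passing quality check with inhibition over a set limit, or well fluorescence over plate mean plus 4 SD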;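 further: Nile Red retained in pooled yeast measured as flow cytometry median fluorescence; 0% = buffer negative control and 100% = Enniatin B positive control; higher means more Nile Red kept so more efflux inhibition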
RPL19A TOR yeast = RPL19A-GFP expression modulators in yeast, primary screen, cell-based, S. cerevisiae, multiplex flow cytometry, MLPCN. percent response vs DMSO, % at 10 µM. S. cerevisiae RPL19A-GFP strain, 3 h; stronger effect = lower value. 330,000 compounds, 0.3% hits. AID 2025, 2009;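 active means percent response vs DMSO below 50%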;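 further: median channel GFP fluorescence of the barcoded RPL19A-GFP strain; ratio of sample median GFP to plate DMSO average so 100% = DMSO; lower means less RPL19A-GFP as with rapamycin TOR inhibition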
Cmpd fluor yeast = flagged as fluorescent in efflux inhibitor counter-screen; S. cerevisiae AD/pABC3, compound fluorescence, flow cytometry; fluorescence ratio to DMSO, % at 10 µM; 1,700 compounds, 4% hits; shares compounds with Efflux pump inh;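 active means fluorescence ratio to DMSO above its plate's cutoff, the plate mean ratio plus 5 SD, cut at about 210% in these data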;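 further: unstained yeast with no Nile Red so the signal is compound autofluorescence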
CaMdr1 efflux inh = inhibitors of Candida albicans Mdr1 efflux, confirmation, flow cytometry, singleplex, Cherry Pick1 set; 1,700 compounds, 1% hits; shares compounds with Efflux pump inh; S. cerevisiae AD/CaMDR1, Nile Red efflux; inhibition, % at 10 µM; AID 588518, 2011; in the data active means inhibition above about 26%;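 further: 0% = DMSO vehicle and 100% = reference inhibitor; higher means more Nile Red retained so more efflux inhibition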
CaCdr2 efflux inh = inhibitors of Candida albicans Cdr2 efflux pump, confirmation, S. cerevisiae AD/CaCDR2, flow cytometry, cherry pick 1, singleplex. shares compounds with Efflux pump inh. Nile Red retention. Nile Red retention ratio vs DMSO, % at 10 µM. 1,700 compounds, 4% hits. AID 588520, 2011; in the data active means Nile Red retention ratio vs DMSO above about 190%;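 further: higher ratio means more blocking of Cdr2 efflux of the dye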
Cdr1 pump inh = inhibitors of Candida albicans Cdr1 efflux pump, confirmation, S. cerevisiae AD/CaCDR1, flow cytometry, cherry pick 1, singleplex | 1,700 compounds, 1% hits | Nile Red efflux | inhibition, % at 10 µM | shares compounds with Efflux pump inh | AID 588522, 2011;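 active means inhibition above the screen-wide mean plus twice its standard deviation, cut at about 32% in these data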
* marks the source's active call; other numbers are inactive results; . = not tested or not shown.

SMILES	MEP2 TOR yeast	CIT2 TOR yeast	AGP1 TOR yeast	LAP4-GFP MLPCN	Efflux pump inh	RPL19A TOR yeast	Cmpd fluor yeast	CaMdr1 efflux inh	CaCdr2 efflux inh	Cdr1 pump inh
FC(F)(F)c1cc(CO[C@@H]2CCCN[C@@H]2c2ccccc2)cc(C(F)(F)F)c1	93.7	89.7	92.0	102.6	0.0	101.7	.	.	.	.
COc1cc2c(cc1OC)C(c1cc(OC)c(OC)c(OC)c1)NCC2 (stereo not given)	104.2	100.8	106.7	100.9	0.6*	101.7	101.8	-0.4	93.0	-0.3
O=C1[C@H]2[C@@H](c3ccc(Cl)cc3)N3C(=O)N(c4cccc(Cl)c4)C(=O)[C@@]3(Cc3ccccc3)[C@H]2C(=O)N1C1CCCCC1	90.5	71.1	76.8	128.0	0.1	94.2	.	.	.	.
CCOC(=O)c1c(C)oc2c1C(=O)c1ccccc1C2=O	96.1	98.0	97.9	114.7	-0.2	108.1	.	.	.	.
O=C(Nc1ccccc1N1CCCCC1)c1cc(S(=O)(=O)N2CCOCC2)ccc1Cl	99.5	95.2	111.5	116.0	0.1	102.5	.	.	.	.
CCCCOc1ccc(NC2=NC3(CCCC3)N=C(N)N2)cc1	97.0	93.3	94.7	96.2	0.6*	98.7	101.8	0.1	114.1	-0.1
Cc1ccccc1Nc1nnc(-c2ccc(C(=O)NCCO)cc2)c2ccccc12	105.4	95.4	95.0	93.6	1.0*	108.8	105.6	-0.3	96.0	0.0
O=C(NC1CCCCCCC1)NC1CCCCC1	91.3	93.0	112.2	109.3	1.0*	96.9	112.7	0.0	105.1	0.0
O=C(Nc1ccc(Cl)cc1)C1CCCN(c2cnccn2)C1 (stereo not given)	97.3	92.2	91.4	99.6	0.1	95.5	.	.	.	.
CSc1nc2ccc(S(N)(=O)=O)cc2s1	99.6	90.3	92.1	89.4	12.4*	97.1	101.1	-0.2	106.3	-0.1
N#CC1=C(N)C2=C(N3CCCCC3)CCCC2C1(C#N)C#N (stereo not given)	115.1	99.4	93.1	110.2	0.0	98.5	.	.	.	.
O=C(CCl)NCCCN(C(=O)C(Cl)Cl)c1ccc([N+](=O)[O-])cc1	103.2	105.1	115.7	110.3	-0.1	104.3	.	.	.	.
O=C(CSc1cn[nH]n1)Nc1ccccc1F	110.4	105.7	123.8	108.3	0.1	115.5	.	.	.	.
COC(=O)c1c(NC(=O)COC(=O)c2ccc(NC(=O)CC#N)cc2)sc2c1CCCCC2	100.4	100.8	111.7	105.7	0.0	97.8	.	.	.	.
CCN(CC)c1ccc(/C=C2\CCC(/C=N/NC(=O)c3ccc(=O)n(C)c3)=C2N2CCOCC2)cc1	160.1	114.8	31.8	120.1	1.0*	108.5	112.2	0.5	125.0	-0.2
CCn1ccc(C(=O)Nc2ccccc2Cl)n1	93.3	83.5	87.3	96.7	0.1	91.3	.	.	.	.
O=C(Nc1nnc(-c2ccc(F)cc2)s1)Nc1ccccc1F	103.3	98.4	103.8	107.6	0.8*	98.4	101.8	0.1	107.8	-0.1
N#C/C(=C/c1ccc(-c2ccc(S(N)(=O)=O)cc2)o1)c1nc2ccccc2s1	118.5	128.1	91.1	133.4	2.6*	103.6	99.3	0.5	150.5	0.2
COC(=O)c1ccc(/C=C(\C#N)c2nc3ccccc3s2)cc1	100.7	99.3	89.6	99.8	0.0	93.9	101.8	-0.1	120.5	0.0
O=C(CCSc1nc(-c2ccco2)cc(C(F)(F)F)n1)N1CCN(c2ccccc2)CC1	89.1	115.0	103.9	98.5	0.5*	97.1	105.0	-0.2	105.7	0.1
Cc1cc(C(F)(F)F)cc(NNC(=O)NC(=O)c2ccc(Cl)cc2)n1	99.0	101.1	112.2	110.3	1.3*	101.7	102.2	-0.4	106.3	0.1
COc1ccc(NC(=O)COc2nsnc2N2CCCCC2)cc1	113.1	102.2	109.5	114.8	9.0*	106.7	106.7	0.1	112.4	0.3
CN=Cc1sc2ccccc2c1O	94.2	66.6	74.2	96.3	0.0	108.3	.	.	.	.
COC(=O)C1=C(C)N(c2cc(C)cc(C)c2)/C(=C/c2ccc(O)cc2)C1=O	101.5	101.8	100.1	92.1	0.7*	107.1	114.1	0.2	100.7	0.1
Cc1cc(C)c(S(=O)(=O)Nc2ccc(O)cc2)cc1C	99.7	86.3	87.0	89.6	0.0	90.1	.	.	.	.
SMILES	MEP2 TOR yeast	CIT2 TOR yeast	AGP1 TOR yeast	LAP4-GFP MLPCN	Efflux pump inh	RPL19A TOR yeast	Cmpd fluor yeast	CaMdr1 efflux inh	CaCdr2 efflux inh	Cdr1 pump inh
Cc1onc(-c2ccccc2)c1C(=O)OCc1nnc(-c2ccccc2)o1	102.1	83.6	100.5	128.2	0.0	95.0	.	.	.	.
Cc1sc2ncn(CC(=O)NCCCC(=O)N3CCCCC3)c(=O)c2c1C	106.2	104.5	102.2	98.7	-0.2	99.8	.	.	.	.
CCOC(=O)c1ccccc1NC(=O)c1cn(-c2ccc(OC)cc2)c(=O)c2ccccc12	95.7	84.3	91.8	92.0	15.2*	84.8	93.7	0.1	101.5	0.0
O=Cc1ccc(-n2cncn2)cc1	106.7	98.9	100.7	98.2	1.0*	107.9	96.6	-0.2	98.1	-0.1
CN1CCN(CCC(=O)N2c3ccccc3Sc3ccc(Cl)cc32)CC1	98.0	102.4	101.7	101.0	0.0	96.1	.	.	.	.
CCOC(=O)O[C@]1(C(=O)OCCl)CC[C@H]2[C@@H]3CCC4=CC(=O)C=C[C@]4(C)[C@H]3[C@@H](O)C[C@@]21C	94.9	102.3	95.6	109.3	0.1	103.9	.	.	.	.
S=C(Nc1ccc(Cl)cc1Cl)N1CCCCC1	89.8	96.2	96.2	101.5	16.4*	98.0	98.2	0.1	112.2	-0.1
NC(=S)N/N=C/c1ccc(-c2ccccc2)o1	98.0	92.8	98.5	112.1	0.0	95.6	.	.	.	.
COc1ccc([C@H]2CC(=O)C=C(c3ccnc4ccc(Cl)cc34)C2)cc1	80.8	75.3	89.2	109.6	66.5*	92.7	104.7	0.0	101.7	0.1
